Test results as given in PubChem BioAssay (EPA / NIEHS).
Records with an inconclusive call do not appear. The source made the active and inactive calls. How the source made its calls: active means hit-call score of the fitted dose curve at least 0.9, where 1 is the maximum; inconclusive means response in the unintended direction; inactive means score below 0.9.

Each molecule was assayed against Retinoic acid receptor RXR-alpha (Homo sapiens) (UniProt P19793) (assay: OT_NURR1_NURR1RXRa_1440: Odyssey Thera (OT) 24-hour HEK293T Protein Complementation Assay for Nurr1/retinoid X receptor (RXR) (AID 2283386)).
Outline: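 Fluorescence PCA read-out; HEK293T; 24 h post-dose; bait/prey fused to reporter fragments; gain-of-signal fit vs DMSO negative control.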

Retinoic acid receptor RXR-alpha (Homo sapiens), sequence (P19793 whole entry, looked up, the tested form may be a part): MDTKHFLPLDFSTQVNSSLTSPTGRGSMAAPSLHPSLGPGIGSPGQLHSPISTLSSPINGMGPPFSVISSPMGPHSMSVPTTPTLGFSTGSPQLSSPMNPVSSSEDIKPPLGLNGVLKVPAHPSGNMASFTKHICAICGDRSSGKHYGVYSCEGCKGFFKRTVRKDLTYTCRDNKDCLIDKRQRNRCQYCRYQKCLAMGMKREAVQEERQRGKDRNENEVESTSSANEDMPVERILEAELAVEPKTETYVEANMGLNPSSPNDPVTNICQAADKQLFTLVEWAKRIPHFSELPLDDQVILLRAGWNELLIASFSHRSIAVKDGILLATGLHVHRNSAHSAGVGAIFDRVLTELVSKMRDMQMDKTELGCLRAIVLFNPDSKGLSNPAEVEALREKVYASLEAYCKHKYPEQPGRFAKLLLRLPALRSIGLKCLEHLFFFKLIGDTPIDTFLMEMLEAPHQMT

| Compound | outcome | AC50 |
| --- | --- | --- |
| Cn1cnc([N+](=O)[O-])c1Sc1ncnc2nc[nH]c12 | inactive | – |
| O=C(O)c1cc(N=Nc2ccc(S(=O)(=O)Nc3ccccn3)cc2)ccc1O | inactive | – |
| O=C(CCCCCCCCc1cccnc1)N1CCC(C=C(c2ccccc2)c2ccccc2)CC1 | – | 12 µM (active) |
| O=c1[nH]c2ccc(S(=O)CCN3CCC(Cc4ccc(F)cc4)CC3)cc2o1 (stereo unspecified) | inactive | – |
| CCCCCCCCO | inactive | – |
| COc1ccc(-n2nc(C(F)F)cc2-c2ccc(S(C)=O)cc2)cc1 (stereo unspecified) | inactive | – |
| C[C@](N)(Cc1ccc(O)c(O)c1)C(=O)O | inactive | – |
| CC1=CC(=O)CC(C)(C)C1 | inactive | – |
| C=CCCCCCCCCC(=O)O | inactive | – |
| Nc1nc2ncc(CNc3ccc(C(=O)N[C@@H](CCC(=O)O)C(=O)O)cc3)nc2c(=O)[nH]1 | inactive | – |
| CCOCCO | inactive | – |
| CC(C)=CCCC(C)=CC=O | inactive | – |
| CCC(C)(C)C(=O)O[C@H]1C[C@@H](C)C=C2C=C[C@H](C)[C@H](CC[C@@H]3C[C@@H](O)CC(=O)O3)[C@H]21 | inactive | – |
| CC[C@H]1OC(=O)[C@H](C)[C@@H](O[C@H]2C[C@@](C)(OC)[C@@H](O)[C@H](C)O2)[C@H](C)[C@@H](O[C@@H]2O[C@H](C)C[C@H](N(C)C)[C@H]2O)[C@](C)(O)C[C@@H](C)C(=O)[C@H](C)[C@@H](O)[C@]1(C)O | inactive | – |
| CC[C@H]1CC[C@H](NCc2cc3c(cc2OC)[C@H]2C[C@H]2C(=O)N3C)[C@H](c2ccccc2)N1 | inactive | – |
| CCn1nc(Cc2ccccc2)cc1C1CCN(C[C@H]2C[C@H](N(C)[C@@H](C(=O)O)C(C)C)C[C@@H]2c2cccc(F)c2)CC1 | inactive | – |
| O=C(O)c1cccc(N(Cc2cccnc2)c2ccc(OC(F)F)c(OC(F)F)c2)c1 | – | 32.4 µM (active) |
| O=C(O)CC(O)C(=O)O (stereo unspecified) | inactive | – |
| Nc1ccc(Nc2ccccc2)cc1 | inactive | – |
| CC(C)CCO | inactive | – |
| CCCC(=O)OCC | inactive | – |
| O=C(O)CCN(C1(C(=O)NO)CCCC1)S(=O)(=O)c1ccc(Oc2ccc(F)cc2)cc1 | inactive | – |

The molecules below were run against Peroxisome proliferator-activated receptor gamma (Homo sapiens) (UniProt P37231) (assay: OT_PPARg_PPARgSRC1_0480: Odyssey Thera (OT) 8-hour Protein-Complementation Assay for Peroxisome Proliferator-activated Receptor Gamma / SRC-1 Co-activator (AID 2283387);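 further: nuclear to cytoplasmic split Venus YFP fluorescence ratio reporting PPARg SRC-1 interaction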).
Outline: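 Protein-fragment complementation in HEK293T: Venus YFP halves (residues 1-158, 159-239, mutated to IFP1/IFP2) fused to PPARg/SRC-1. 8 h exposure; N/C ratio at 488 nm; DMSO negative control.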

Peroxisome proliferator-activated receptor gamma (Homo sapiens), sequence (P37231 whole entry, looked up, the tested form may be a part): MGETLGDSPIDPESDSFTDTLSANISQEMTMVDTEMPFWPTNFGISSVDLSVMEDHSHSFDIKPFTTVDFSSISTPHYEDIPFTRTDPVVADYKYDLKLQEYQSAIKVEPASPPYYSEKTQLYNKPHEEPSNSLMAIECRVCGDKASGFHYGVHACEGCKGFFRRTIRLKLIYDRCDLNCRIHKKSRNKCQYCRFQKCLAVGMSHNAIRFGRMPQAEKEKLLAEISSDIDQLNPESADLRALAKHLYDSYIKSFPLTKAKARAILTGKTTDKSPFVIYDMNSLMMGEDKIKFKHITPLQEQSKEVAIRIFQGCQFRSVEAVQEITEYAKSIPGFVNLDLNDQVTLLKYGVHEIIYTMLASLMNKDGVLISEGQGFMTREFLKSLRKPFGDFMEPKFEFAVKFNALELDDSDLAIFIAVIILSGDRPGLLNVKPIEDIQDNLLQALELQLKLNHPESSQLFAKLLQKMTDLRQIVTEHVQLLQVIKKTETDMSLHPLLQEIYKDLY

| Compound | outcome |
| --- | --- |
| Cn1cnc([N+](=O)[O-])c1Sc1ncnc2nc[nH]c12 | inactive |
| O=C(O)c1cc(N=Nc2ccc(S(=O)(=O)Nc3ccccn3)cc2)ccc1O | inactive |
| O=C(CCCCCCCCc1cccnc1)N1CCC(C=C(c2ccccc2)c2ccccc2)CC1 | inactive |
| O=c1[nH]c2ccc(S(=O)CCN3CCC(Cc4ccc(F)cc4)CC3)cc2o1 (stereo unspecified) | inactive |
| CCCCCCCCO | inactive |
| COc1ccc(-n2nc(C(F)F)cc2-c2ccc(S(C)=O)cc2)cc1 (stereo unspecified) | inactive |
| C[C@](N)(Cc1ccc(O)c(O)c1)C(=O)O | inactive |
| CC1=CC(=O)CC(C)(C)C1 | inactive |
| COc1cccc(-c2ccc(/C=C\CN3CCCCCC3)cc2Cl)c1 | inactive |
| C=CCCCCCCCCC(=O)O | inactive |
| CCCCCCc1ccc(O)cc1O | inactive |
| Nc1nc2ncc(CNc3ccc(C(=O)N[C@@H](CCC(=O)O)C(=O)O)cc3)nc2c(=O)[nH]1 | inactive |
| CCOCCO | inactive |
| CC(C)=CCCC(C)=CC=O | inactive |
| CCC(C)(C)C(=O)O[C@H]1C[C@@H](C)C=C2C=C[C@H](C)[C@H](CC[C@@H]3C[C@@H](O)CC(=O)O3)[C@H]21 | inactive |
| CCCCCCCCCCCCc1ccccc1 | inactive |
| CC[C@H]1OC(=O)[C@H](C)[C@@H](O[C@H]2C[C@@](C)(OC)[C@@H](O)[C@H](C)O2)[C@H](C)[C@@H](O[C@@H]2O[C@H](C)C[C@H](N(C)C)[C@H]2O)[C@](C)(O)C[C@@H](C)C(=O)[C@H](C)[C@@H](O)[C@]1(C)O | inactive |
| CC[C@H]1CC[C@H](NCc2cc3c(cc2OC)[C@H]2C[C@H]2C(=O)N3C)[C@H](c2ccccc2)N1 | inactive |
| CCN(C(=O)c1cc(C)cc(OC[C@H](C)Nc2ccncc2)c1)C(C)C | inactive |
| CC(=O)c1ccc2c(c1)[C@H](NC(=O)c1ccc(F)cc1)[C@@H](O)C(C)(C)O2 | inactive |
| CCn1nc(Cc2ccccc2)cc1C1CCN(C[C@H]2C[C@H](N(C)[C@@H](C(=O)O)C(C)C)C[C@@H]2c2cccc(F)c2)CC1 | inactive |
| COc1ccc2sc(C(=O)Nc3nnn[nH]3)c(OC(C)C)c2c1 | inactive |
| O=C(O)c1cccc(N(Cc2cccnc2)c2ccc(OC(F)F)c(OC(F)F)c2)c1 | inactive |
| Fc1ccccc1[C@@H](F)COC1CCC(Nc2ncnc3[nH]ncc23)CC1 (stereo partly specified) | inactive |
